# Measured values: PubChem BioAssay (NCI)
# The panel holds about 83,000 compounds, 20% with a hit somewhere; the sample as a whole holds those more often.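 Single-dose data. Exposure time 48 hours. Values below 10 considered active.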 A number with no mark means an inactive call. The source made the active and inactive calls.
# Test system: LOX IMVI melanoma
# Experiment: NCI-60 one-dose screen, 48 h (100 = growth as untreated, 0 = no growth, -100 = all killed)
# Details: 10 µM unless noted
# Protocol: Growth inhibition of the LOX IMVI human tumor cell line is measured as a screen for anti-cancer activity. Cells are grown in 96 well plates and exposed to the test compound for 48 hours. Compounds are tested at a single concentration, which is 10^-5 M for most compounds. The reported endpoint is percent growth (GI% or GIPRCNT), where numbers from 0 - 100% represent growth inhibition, and numbers from -100% - 0 represent cell death. For example, a value of 40 represents 60% growth inhibition. A value of 0 means no net growth occurred over the course of the experiment. A value of -40 indicates 40% of cells at the beginning of the experiment died by the end of the experiment. A value of -100 means all cells are dead at the end of the experiment.
# NCI-60 Human Tumor Cell Lines Screen was performed using the standard one-dose NCI protocol, which is described in more detail at https://dtp.cancer.gov/discovery_development/nci-60/default.htm.
# Compounds with GIPRCNT values below 10 were considered active. Activity score was based on GIPRCNT using the following formula: […]
# Score is 0 for GIPRCNT values of 100 or above, 50 for GIPRCNT values of 0, and 100 for GIPRCNT values of -100.
row,SMILES,growth
1,COc1ccc(C2C(C#N)=C(N)Oc3c2sc2c(Br)cccc32)cc1 (stereo not given),29.2%
2,COc1cc(C2C3=C(COC3=O)N(CCO)c3cc4c(cc32)OCCO4)cc(OC)c1OC (stereo not given),17.7%
3,O=C(N/N=C/c1ccc(Cl)cc1Cl)c1ccc2nc(-c3ccc(Cl)cc3)[nH]c2c1,-55.9% (active)
4,CC/C(Cc1ccccc1)=C(\c1ccc(OCCN2CCCCCC2)cc1)c1ccc(OC(=O)NCc2ccccc2)cc1,4.35% (active)
5,CC1=CCC[C@@H]2C1(C)CC[C@H](C)[C@@]2(C)CC1=CC(=O)C(SC(C)(C)C)=CC1=O (stereo not given in full),74.6%
6,N=c1c2c(=N)n3c(nc2nc2n1-c1ccccc1Sc1ccccc1-2)sc1cc(Cl)ccc13,13.5%
7,Cc1ccc2nc(Cl)c(Cn3nnnc3SCc3ccccc3)cc2c1,86.7%
8,COc1ccc(C2=NN(C(C)=O)C(c3ccc(Oc4ccnc5cc(Cl)ccc45)c(OC)c3)C2)cc1 (stereo not given),53.2%
9,CCn1cc(C2=C(c3cn(C)c4ncccc34)C(=O)NC2=O)c2cccnc21,66.5%
10,O=C1/C(=C/c2ccc(Br)cc2)COc2ccc(O)c(O)c21,-91% (active)
11,Cn1c(=O)c2c(nc(NC3=NS(=O)(=O)c4ccccc43)n2Cc2ccccc2)n(C)c1=O,95.6%
12,O=C(/C=C/c1cccc(Cl)c1)c1cccc(OCCCCOc2cccc(C(=O)/C=C/c3cccc(Cl)c3)c2)c1,30.5%
13,C=CCn1c(SCC(=O)Nc2ccc(C(=O)/C=C/c3cc(OC)c(OC)c(OC)c3)cc2)nnc1-c1cc(-c2ccc(OC)cc2)nc2ccccc12,94.9%
14,COc1cc2oc(-c3cccc(NC(=O)c4ccc5c(c4)OCO5)c3)cc(=O)c2c(OC)c1OC,39.5%
15,COc1cc2c3c(c1O)-c1ccccc1[C@@H]1OC(=O)N(CC2)[C@H]31,99.1%
16,O=C1NC(=O)c2c1c1c3ccccc3[nH]c1c1oc3cc(Br)ccc3c21,59.9%
17,Cn1cc(C(=O)c2nc(-c3c[nH]c4ccc(Br)cc34)no2)c2cc(Br)ccc21,78.3%
18,CCOC(=O)c1c(C)nc2ccccc2c1/C=C/c1ccc(OC)cc1,68.5%
19,COc1ccc(/C=C/C(=O)c2ccc(NC(=O)CSc3nnc(-c4cc(-c5ccccc5)nc5ccccc45)n3-c3ccccc3)cc2)cc1,96.5%
20,COC(=O)C1=C(C(=O)Nc2cccnc2)C2OC1(C(Cc1ccccc1)Oc1ccccc1)C1OC21 (stereo not given),80.7%

row,SMILES,growth
1,O=C1CCCc2nc3sc4c(=O)n(-c5ccccc5Cl)nnc4c3cc21,102%
2,CO[C@H](C(=O)[C@@H](O)[C@@H](C)O)[C@@H]1Cc2cc3cc(O[C@H]4C[C@@H](O[C@H]5C[C@@H](O)[C@H](O)C(C)O5)[C@H](O)C(C)O4)c(C)c(O)c3c(O)c2C(=O)[C@H]1O[C@H]1C[C@@H](O[C@H]2C[C@@H](O[C@H]3C[C@@H](OC)[C@H](O)C(C)O3)[C@@H](O)C(C)O2)C(O)(O)C(C)O1 (stereo not given in full),3.54% (active)
3,COc1ccc2nc(SCC(=O)Nc3ccccc3C)[nH]c2c1,95.6%
4,CCCCCSB(SCCCCC)c1ccccc1,96.8%
5,Cc1cc2oc(=O)cc(CP(=O)(O)O)c2cc1O,98.7%
6,COC(=O)C1=Nc2ccc(F)cc2/C1=C\c1sc(Nc2ccc(O)cc2)nc1O,64%
7,O=C(CCCCNC(=O)c1cc(=O)c(O)co1)Nc1ccccc1,45.3%
8,CCOC(=O)c1cn2ncnc(Oc3ccc(NC(=O)NC4CC4)c(F)c3)c2c1C,87.7%
9,CN(C)c1ccc(/C=C2/C=C(c3ccccc3)OC2=O)cc1,98.8%
10,COc1cc(-c2nc3occn3c2-c2ccnc(NCCCNS(=O)(=O)c3ccccc3)n2)ccc1F,31.5%
11,CCNc1nc(-c2ccc(F)cc2)c(C#N)c(=O)n1C,63.2%
12,Cn1cc(-c2csc(-c3cn(C(=O)OC(C)(C)C)c4ccccc34)n2)c2ccnc(Cl)c21,52.8%
13,Cc1[nH]c(C(=O)Nc2cccc(OC3CCNCC3)c2)c(Cl)c1Cl,40.9%
14,CCN(CC)CCCC(C)Nc1ccc2cc(OC)ccc2n1 (stereo not given),102%
15,COc1ccc(Cn2cc(C(=O)N=Nc3c(O)[nH]c4c(Cl)cccc34)nn2)cc1,93.7%
16,COc1ccc(C/C(C)=C(/c2ccc(OCCN3CCCCCC3)cc2)c2ccc(OC(=O)NCc3ccccc3)cc2)cc1,52.3%
17,N#Cc1nc(-c2ccc(F)cc2)oc1S(=O)(=O)N1CCN(c2ccc(F)cc2)CC1,10.3%
18,O=C1/C(=C/c2ccccc2[N+](=O)[O-])COc2ccc(O)cc21,-66.1% (active)
19,COc1ccc(Nc2ncc(C(N)=O)c(NCCCNC(=O)C3CCC3)n2)cc1,73.1%
20,N#Cc1c(Nc2ccc(F)cc2)n[nH]c1-c1cccs1,95.1%
